Source: PubChem (National Center for Advancing Translational Sciences (NCATS))
Pf growth 96h – Primary qHTS for delayed death inhibitors of the malarial parasite plastid, 96 hour incubation; P. falciparum luciferase reporter growth, 96 h; Potency, µM (series often up to 28.7 µM), most hits filed as inhibitors; hit rate 6.9% among 320,000; AID 504834, 2011
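Cell-based qHTS: luciferase-tagged P. falciparum in erythrocytes (2% hematocrit, 0.05% parasitemia final) incubated with compounds for 96 hours, 37 C, 5% CO2; luciferase detection reagent then added and luminescence measured.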
Pf growth 48h – Primary qHTS for delayed death inhibitors of the malarial parasite plastid, 48 hour incubation. P. falciparum luciferase growth in erythrocytes, 48 h. Potency, µM (series often up to 28.7 µM), usual class: inhibitors. hit rate 5.9% among 310,000. AID 504832, 2011
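Erythrocytes infected with P. falciparum carrying an integrated firefly luciferase reporter (2% hematocrit, 0.1% parasitemia final) were exposed to compounds in RPMI 1640 with 0.5% Albumax at 37 C, 5% CO2. Growth inhibition was scored as reduced luminescence.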
HCMV inh – qHTS Assay for inhibitors of the human cytomegalovirus (HCMV); HFF cells, HCMV-luciferase reporter, 72 h; hits give low values; activity change, negative = inhibition, % at 57.5 µM; hit rate 4.5% among 410,000; AID 1259415, 2018; in the data active = activity change below about -60%; inconclusive = no clear call, values can overlap the other calls; inactive = above about -39%
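HFF cells seeded 16 h at 37C, treated with compounds, infected with luciferase-reporter HCMV at MOI 1 PFU/cell; luciferase read at 72 h post infection, normalized to buffer-only and Salinomycin controls.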
Shiga inhibitor – A qHTS for Small Molecule Inhibitors of Shiga Toxin. AID 2315, 2010. inhibition, % at 38.7 µM. Vero cells, Shiga toxin protein synthesis inhibition reporter. hit rate 9.2% among 290,000; in the data active = inhibition mostly above about 28%, no sharp cut-off; inactive = mostly below about 43%
Cycloheximide cs – Cycloheximide Counterscreen for Small Molecule Inhibitors of Shiga Toxin. cell reporter, cycloheximide protein synthesis inhibition counterscreen. max response, %. hit rate 12% among 300,000. AID 2314, 2010; in the data active = max response mostly above about 13%, no sharp cut-off; inactive = mostly below about 14%; note: read at 38.3 µM for the half of the compounds with a filed dose
HCV inhibitor – qHTS Assay for Inhibitors of Hepatitis C Virus (HCV); Potency, µM (series often up to 41.8 µM), usual class: inhibitors; Huh7.5.1 HCVcc-Cre infection, luciferase reporter, 44 h; AID 651820, 2012; hit rate 3.4% among 340,000
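HCVcc-Cre virus at an moi near 0.5 was added right after compound to cells cultured 4 h from seeding (1,000 cells/well). Luciferase activity was determined 44 h later, 15 min after substrate addition at RT.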
A number is an active result; n = inactive; u = inconclusive; x = not tested or not shown; [ ] = remark or other dose. The list is not random: actives were taken first. Their share in the collection is about 21%. Unless noted, calls come from the whole dose curve; as a rule, active = well fitted inhibition curve with a large enough effect; inconclusive = small, poorly fitted or top-dose-only effect, or another doubt; inactive = no such curve, though single readings can be large or run the other way.

SMILES	Pf growth 96h	Pf growth 48h	HCMV inh	Shiga inhibitor	Cycloheximide cs	HCV inhibitor
Cc1cccc(/C=N/NC(=O)c2ccc3c(c2)OCCO3)c1O	u	n	-98	55	n	x
COc1ccc(C(=O)N/N=C/C23CC[C@@H](O)CC2(O)CC[C@@H]2[C@@H]3CCC3(C)C(C4=CC(=O)OC4)CCC23O)cc1 (stereo partly drawn)	n	n	-81.7	n	n	n
CC[C@@]1(C(=O)OC)N[C@H](CN(C)S(=O)(=O)c2ccc(C(C)(C)C)cc2)[C@@H]2C(=O)N(C)C(=O)[C@@H]21	x	x	n	x	x	u
COc1ccc(-c2csc(NC(=O)C3CC(=O)N(Cc4ccccc4)C3)n2)cc1OC (stereo not drawn)	u	u	n	n	n	u
CCc1ccccc1NC(=O)N(C)CCc1c(C)nn(C)c1C	x	x	n	x	x	x
O=C(CCN1C(=O)C2C3CCC(C3)C2C1=O)Nc1cccc(Cl)c1 (stereo not drawn)	n	n	n	n	n	x
O=C1/C(=C/c2cccs2)Cc2ccccc21	n	n	u	157	36	n
C=C(C)COc1ccc(-c2n[nH]c(C)c2-c2ccc(Br)cc2)c(O)c1	u	u	-77	n	n	u
O=S(=O)(Nc1ccc2c(c1)OCCO2)c1cccs1	u	u	-77	83	54	n
CNc1ccc(Br)cc(C(=O)/C=C/c2ccc(OC)cc2OC)c1=O	u	u	-66	80	65	n
Cc1ccc(-n2nnc(-c3nsc(NC(=O)c4cccc(Cl)c4)n3)c2C)cc1C	x	x	n	x	x	x
Cc1ccc(S(=O)(=O)/N=C2\C=C(NS(=O)(=O)c3ccccc3)C(=O)c3ccccc32)cc1	x	x	n	x	x	n
Cn1c(=O)c2c(SCC(=O)NCc3ccc(F)cc3)nc(-c3ccccc3Cl)nc2n(C)c1=O	x	x	n	x	x	x
Cc1cc(C)cc(NC(=O)c2cn3c4c(ccc(Cl)c4c2=O)OC(C)C3)c1 (stereo not drawn)	x	x	n	x	x	x
O=C1/C(=C\c2ccc(Br)o2)Cc2ccccc21	n	n	u	53	73	n
O=C(NC(=S)Nc1cc([N+](=O)[O-])ccc1O)c1ccc2c(c1)OCO2	n	n	n	83	42	n
CCC(=O)Nc1ccc(-c2ccc(N3CCN(C)CC3)nn2)cc1	n	n	x	35	26	n
CSc1ccccc1NC(=O)c1ccc([N+](=O)[O-])cc1	n	u	u	n	n	n
O=C(NC(=S)Nc1cccnc1)c1ccccc1	n	n	n	71	28	u
O=C(COc1ccccc1[N+](=O)[O-])Nc1ccc(Br)cc1	n	n	n	113.9	48.6	n
Cc1cc(C)cc(OCC(=O)NCC2CCCO2)c1 (stereo not drawn)	n	n	-65	100	24	n
CC1Cc2cc(/C(O)=C3/C(=O)C(=O)N(CCCn4ccnc4)C3c3ccc(F)cc3)ccc2O1 (stereo not drawn)	n	n	n	n	21	n
O=C(Cn1ccn(-c2ccc(F)c(F)c2)c(=O)c1=O)c1ccc(F)cc1	x	x	n	x	x	x
Cc1cc(-c2cc(-c3ccccc3)on2)nc(NCC2CC2)n1	n	n	n	n	n	u
O=C(OCc1ccccc1)c1cccnc1	15µM	u	n	x	x	x
SMILES	Pf growth 96h	Pf growth 48h	HCMV inh	Shiga inhibitor	Cycloheximide cs	HCV inhibitor
COc1ccc(Cl)cc1NC(=O)Cc1ccc(NC(=O)N2CCCCc3ccccc32)cc1	x	x	n	x	x	x
CNc1ccc(Br)cc(C(=O)/C=C/c2cccc(OC)c2)c1=O	u	u	-85	n	13	11µM
CCc1ccc(-c2nc(SCC(=O)NC3CC3)n[nH]2)cc1	n	n	n	x	x	n[8.37 µM]
COc1ccc(C(=O)CSc2nc3cc(C(=O)NC4CCCC4)ccc3c(=O)n2CC2CCCO2)cc1 (stereo not drawn)	x	x	n	x	x	x
Cc1ccc(C(=O)NC(=S)Nc2ccccc2N2CCOCC2)cc1C	n	u	x	n	n	u
O=C(Nc1ccc(Cl)cc1)N1CCN(c2ccc3nnc(-c4ccccc4)n3n2)CC1	x	x	-80.9	x	x	x
COc1ccc(CNC(=O)c2cc(C3CC3)nc3c2cnn3C(C)C)cc1OC	u	n	n	x	x	u
Cc1ccc(C)c(N(C)C(=O)CCS(=O)(=O)c2cccc3nonc23)c1	n	n	u	n	n	n
COc1ccc(OCC(=O)N/N=C(\C)c2cccs2)cc1	n	n	n	n	n	n
Clc1ccccc1-c1nc2ccccc2[nH]1	n	n	n	81	53	n
CC(=O)Nc1ccc(Oc2ccc(S(=O)(=O)N3CCCC3)cn2)cc1	u	u	u	x	x	n
CCN(CC)S(=O)(=O)c1ccc(N2CCOCC2)c(NC(=O)c2cccc3c(=O)c(C)c(-c4ccccc4)oc23)c1	x	x	n	x	x	8.9µM
CCCCCn1nc2ccccc2c1OC	x	x	n	x	x	x
CC(OC(=O)c1ccc(Cl)nc1)C(=O)NC1(C#N)CCCCC1 (stereo not drawn)	n	n	n	x	x	n
COc1ccc(N2CCN(C(=O)c3ccc(NS(=O)(=O)c4cccs4)cc3)CC2)cc1	u	u	n	63.4	26.8	n
COC(=O)c1cccc(NC(=O)c2nn(C)c(=O)c3ccccc23)c1	u	u	n	n	n	n
COc1ccc(CCn2c(-c3ccc(F)cc3)nc3c(c(=O)c4ccccc4n3C)c2=O)cc1OC	u	n	n	n	n	n
Cc1c(-c2ccncc2)oc2ccc(Br)cc2c1=O	u	9.3µM	x	n	n	x
CCN(CC)c1nc2ccccc2[nH]1	n	n	n	n	n	n
COc1ccc(S(=O)(=O)Nc2ccc(S(=O)(=O)Nc3nccs3)cc2)cc1	n	5.2µM	n	n	n	n
O=C(O)c1cc(-c2cccs2)[nH]n1	n	n	n	n	n	n
Cc1ccccc1OCCC(=O)OCC(=O)Nc1ccc(N2CCOCC2)cc1	n	n	n	n	14	n
COc1ccc(C2c3ccc(O)cc3Oc3ncn(Cc4ccco4)c(=N)c32)cc1OC (stereo not drawn)	n	u	u	n	n	u
COc1ccc2c(c1)c(=O)c(C(=O)O)c(-c1ccc3c(c1)OCO3)n2C	n	n	n	n	n	n
Cc1cccc(-n2c(/C=C/c3ccccn3)nc3ccccc3c2=O)c1	u	u	-101	n	n	u
Cc1cc(/C=C2\SC(=S)NC2=O)cc(C)c1O	n	n	n	n	15	n
CCn1nc(C)c(Oc2ccccc2O)c1C	12µM	n	n	n	n	n
O=C(c1ccc(CNS(=O)(=O)c2ccccc2)cc1)N1CCC2(CC1)OCCO2	8.28µM	n	n	n	n	n
CC1CCN(C(=S)SCc2nc(N)nc(Nc3ccccc3)n2)CC1	n	n	n	35	25	n
O=c1c2cc3c(cc2n(Cc2ccc(F)cc2)c(=O)n1Cc1nc(-c2ccccc2)no1)OCO3	x	x	n	x	x	x
